# Bioassay records deposited in PubChem BioAssay by several laboratories.
# BH1578 lux ind: inducers of Vibrio cholerae quorum light production without autoinducers, primary screen, BH1578 luxS cqsA deficient, single point; V. cholerae BH1578 lux reporter, luminescence, 6 h; activation, % at 18.7 µM; 350,000 compounds, 0.16% hits; AID 588436, 2011; in the data active = activation mostly above about 9.7%, no sharp cut-off
# Mtb FBA inh: Mtb FBA enzyme inhibitors, primary screen, biochemical, fluorescence, strain H37Rv. Fructose-bisphosphate aldolase (Mycobacterium tuberculosis (strain ATCC 25618 / H37Rv)), …. purified M. tuberculosis FBA, fluorescence read-out. inhibition, % at 1 µM. 360,000 compounds, 2.3% hits. AID 588726, 2011; in the data active = inhibition above about 27%;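 note: 0% = vehicle and 100% = reference inhibitor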
# Target sequence (P9WQA3 whole entry, looked up): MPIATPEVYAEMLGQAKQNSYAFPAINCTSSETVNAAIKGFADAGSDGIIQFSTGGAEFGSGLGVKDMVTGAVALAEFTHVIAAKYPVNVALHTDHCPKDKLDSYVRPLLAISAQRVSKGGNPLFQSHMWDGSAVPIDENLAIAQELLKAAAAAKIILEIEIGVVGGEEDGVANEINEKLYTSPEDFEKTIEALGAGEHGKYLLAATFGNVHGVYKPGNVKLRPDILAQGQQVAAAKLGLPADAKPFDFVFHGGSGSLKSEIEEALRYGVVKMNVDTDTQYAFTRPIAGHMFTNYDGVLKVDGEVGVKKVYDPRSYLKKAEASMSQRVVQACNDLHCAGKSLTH
# GDH-TPI inh: GDH-TPI coupling enzyme inhibitors, primary screen, artefact control for M. tuberculosis FBA inhibitor project, biochemical, absorbance, full deck | 360,000 compounds, 1.2% hits | inhibition, % at 4.8 µM | GDH-TPI coupled enzyme counterscreen, NADH absorbance; in the data active = inhibition above about 30%;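 note: 0% = DMSO wells and 100% = wells lacking the enzyme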
# PrPC surface inh: inhibitors of human cell surface prion protein PrPC, primary screen, cell-based, TR-FRET. AID 720596, 2013. inhibition, % at 13.8 µM. TR-FRET read-out. 370,000 compounds, 0.43% hits. Major prion protein (Homo sapiens), P04156; in the data active = inhibition above about 24%; note: 0% = median of the test wells and 100% = reference compound wells
# 3CLpro inhibitor: SARS-CoV 3CLpro protease inhibitors, primary screen, biochemical, quenched FRET. AID 1706, 2009. 290,000 compounds, 0.14% hits. recombinant SARS-CoV 3CLpro, quenched FRET peptide cleavage. inhibition, % at 6 µM; in the data active = inhibition above about 12%
# * marks the source's active call; other numbers are inactive results; i = inactive; x = not tested or not shown; + = active, no number. Shown are actives, neighbours in structure and some others; about 3.9% of the full set was active somewhere.
SMILES,BH1578 lux ind,Mtb FBA inh,GDH-TPI inh,PrPC surface inh,3CLpro inhibitor
CC1=CC(C)(C)NC(=S)N1c1ccc(N(C)C)cc1,i,-3,-1,-13,x
Cc1c(OCC(=O)NCCN2CCOCC2)ccc2c1oc(=O)c1ccccc12,0,124*,14,6,-1
O=C(O)c1cccc(N2C(=O)c3ccc4c5c(ccc(c35)C2=O)C(=O)N(c2cccc(C(=O)O)c2)C4=O)c1,-1,-3,38*,-10,0
Cc1ccc(NC(=S)N/N=C/c2ccc(OCCC(C)C)cc2)c(C)c1,0,3,36*,6,-1
Cc1cc(=O)n2nc(N3CCCC(C(=O)N4CCOCC4)C3)sc2n1 (stereo not drawn),i,4,4,4,-1
COCc1cc(C)n(CC(=O)Nc2ccc3c(c2)OCO3)c(=O)c1C#N,0,0,32*,-1,-5
COCc1cc(=O)n2[nH]c(C)c(-c3ccc(Cl)cc3)c2n1,i,135*,8,6,x
O=C(COc1ccc([N+](=O)[O-])cc1)N/N=C/c1cc([N+](=O)[O-])ccc1N1CCOCC1,0,-3,48*,-6,0
COC(=O)c1ccccc1-c1ccc(/C=N/NC(=O)c2cc3ccccc3o2)o1,-1,5,52*,6,-5
Clc1ccc(-n2ncc3c(NCc4cccs4)ncnc32)cc1,0,2,8,-2,5
O=C(Nc1ccc(-c2nc3cccnc3s2)cc1)C1CCCO1 (stereo not drawn),0,+,33*,-5,-3
Cc1c(C)c2ccc(OCC(=O)N3CC[C@@]4(O)CCCC[C@H]4C3)cc2oc1=O,-1,87*,9,-4,0
Cc1c(N=Cc2c(O)n(CCc3ccc(F)cc3)c(=O)[nH]c2=O)c(=O)n(-c2ccccc2)n1C,-2,-4,36*,1,0
COc1ccc(CN2CCc3c([nH]c4ccccc34)C2)cc1Br,0,11,43*,-4,4
Nc1n[nH]c(N)c1N=Nc1ccccc1F,-1,1,38*,-3,-2
CC(C)(C)C(CO)NC(=O)c1ccc[nH]1 (stereo not drawn),-1,-1,-8,0,x
O=C(O)c1ccc(CN2C[C@@H](CO)O[C@@H](n3cnc4c(Nc5ccccc5)ncnc43)C2)cc1,i,-5,-2,-2,x
COCCn1c(-c2ccc(C#N)cc2)nc2c1c(=O)[nH]c(=O)n2Cc1ccccc1,0,+,-5,-1,-1
COc1ccc(Nc2ncnc3scc(-c4ccc(OC)cc4)c23)cc1,0,1,6,13,-2
O=C(O)c1ccc(Oc2ccc(S(=O)(=O)c3ccc(C(=O)O)c(C(=O)O)c3)cc2)cc1,i,-1,10,-6,5
O=C(O)C/C(=C\c1cccc(NC(=O)c2ccccc2Cl)c1)c1nc2ccccc2s1,1,7,22,-8,1
Cc1[nH]ccc2c1[nH]c1cc(=O)ccc12,-1,167*,7,3,-5
COc1cccc(CC2(CO)CCCN(Cc3ccc(OC)c(C)c3OC)C2)c1 (stereo not drawn),i,3,8,-5,2
Nn1c(SCC(=O)N2CCOCC2)nnc1-c1cc(-c2ccc(Cl)cc2)n[nH]1,x,x,x,-8,x
CCc1cc(=O)oc2c3c(cc(OCC(=O)NCc4ccco4)c12)OC(C)(C)CC3,0,154*,23,x,6
Cc1ccccc1N(CC(=O)N/N=C/c1cc(Br)c(C)o1)S(C)(=O)=O,0,-1,5,-2,-7
CCCCOc1ccc(C(=O)n2ccc3ccc(-c4ccc5ccn(Cc6ccccc6)c5c4)cc32)cc1,x,x,x,5,x
Cc1cc(OCCN2CCC(Cc3ccccc3)CC2)ccc1[N+](=O)[O-],-1,-1,20,2,-4
O=C(N/N=C/C=C/c1ccc([N+](=O)[O-])cc1)C1COc2ccccc2O1 (stereo not drawn),-2,0,35*,-29,1
